Each structure is given as a SMILES string. Records with an inconclusive call do not appear. Active and inactive are the calls of the source. Calls follow the shape of the dose curve; as a rule, active = well fitted inhibition curve with a large enough effect; inconclusive = small, poorly fitted or top-dose-only effect; inactive = flat fitted curve, though single readings scatter.

Test in all cases: qHTS profiling for inhibitors of Plasmodium falciparum proliferation (AID 504749); also: nearly all actives have a fitted effect of over 60% in size
Settings in all cases: P. falciparum in erythrocytes, SYBR Green DNA, 72 h; series mostly up to 28.7 µM

One assay relates to P94_40. Put shortly:
(§1)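 Readout was DNA-dye fluorescence from lysed cultures, ex 485/em 535 nm. Parasitized red cells had grown 72 h with compound; data scaled between 0.29 uM artemisinin and DMSO wells and corrected using vehicle-only plates.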

Another assay relates to PAD. The method, boiled down: as §1
The subject of a further assay is PC15. The method, boiled down:
as §1

The subject of a further assay is PC26. The method, boiled down:
as §1

A further assay deals with PC49. The method, boiled down: as §1
For the next assay, the system named is SC27B. The method, boiled down:
as §1

A further assay relates to TAB109. The method, boiled down: as §1
The subject of a further assay is TAB113. Put shortly:
as §1

For another assay, the system named is TAB165. Put shortly: as §1
The subject of the next assay is W2. Put shortly:
as §1
Potency is read from the fitted curve at half-maximal effect.

In the case of `CNC(=O)OCC[N+](C)(C)C`, the Potency entry with P94_40, in the assay with PAD, in the assay with PC15, in the assay with PC26, with PC49 and in the assay on SC27B was “inactive” each time. In addition, the Potency result in the assay on TAB109, in the assay on TAB113, in the assay on TAB165 and with W2 was “inactive” throughout.
On to `ClC(Cl)(Cl)Cl`, for which the Potency result in the assay with P94_40, in the assay on PAD, in the assay on PC15, in the assay with PC26, in the assay with PC49 and with SC27B was “inactive” each time. Besides, the Potency result in the assay with TAB109, in the assay with TAB113, with TAB165 and in the assay with W2 was “inactive” in each case.
On to `O=c1[nH]cc(N(CCCl)CCCl)c(=O)[nH]1`, for which the Potency result with P94_40, in the assay on PAD, in the assay on PC15, in the assay on PC26, in the assay with PC49 and in the assay with SC27B was “inactive” throughout. Further, the Potency result with TAB109, in the assay with TAB113, in the assay with TAB165 and in the assay on W2 was “inactive” each time.
With `ClC=C(Cl)Cl`, the Potency entry in the assay with P94_40, in the assay with PAD, in the assay with PC15, in the assay with PC26, in the assay on PC49 and with SC27B was “inactive” each time. In addition, the Potency result in the assay with TAB109, with TAB113, with TAB165 and with W2 was “inactive” in each case.
Take `CCCCCCCCOC(=O)c1ccccc1C(=O)OCCCCCCCC`: the Potency entry in the assay with P94_40, with PAD, with PC15, with PC26, with PC49 and with SC27B was “inactive” in each case. For the same compound, the Potency result in the assay with TAB109, with TAB113, with TAB165 and in the assay on W2 was “inactive” each time.
Consider `CCC1(C)CC(=O)NC(=O)C1`, for which the Potency entry in the assay on P94_40, in the assay on PAD, in the assay on PC15, in the assay on PC26, in the assay with PC49 and with SC27B was “inactive” throughout. The Potency result in the assay on TAB109, with TAB113, in the assay with TAB165 and in the assay on W2 was “inactive” throughout.
As for `CCCC(C)C1(CC)C(=O)NC(=O)NC1=O` (stereo not given), the Potency result with P94_40, with PAD, in the assay with PC15, in the assay with PC26, in the assay with PC49 and with SC27B was “inactive” in each case. The Potency result with TAB109, in the assay with TAB113, in the assay with TAB165 and in the assay with W2 was “inactive” in each case.
Regarding `Cn1sc(Cl)cc1=O`, the Potency entry in the assay with P94_40, in the assay with PAD, with PC15, with PC26, with PC49 and with SC27B was “inactive” in each case. Besides, the Potency result in the assay with TAB109, in the assay with TAB113, with TAB165 and in the assay on W2 was “inactive” each time.
For the compound `CCC1(c2ccccc2)C(=O)NC(=O)NC1=O`, the Potency result in the assay on P94_40, in the assay on PAD, with PC15, in the assay with PC26, with PC49 and in the assay on SC27B was “inactive” each time. Further, the Potency entry in the assay with TAB109, in the assay with TAB113, with TAB165 and in the assay on W2 was “inactive” each time.
For `CC(=O)OO`, the Potency entry with P94_40, with PAD, in the assay on PC15, with PC26, in the assay with PC49 and in the assay on SC27B was “inactive” each time. Moreover, the Potency result in the assay with TAB109, with TAB113, in the assay on TAB165 and in the assay with W2 was “inactive” in each case.
As for `O=S(=O)(O)c1cc(O)ccc1O`, the Potency entry in the assay on P94_40, in the assay with PAD, with PC15, in the assay with PC26, in the assay on PC49 and in the assay with SC27B was “inactive” throughout. In addition, the Potency entry with TAB109, in the assay on TAB113, with TAB165 and in the assay with W2 was “inactive” in each case.
For `CC[N+](C)(CC)CCOC(=O)C(O)(c1ccccc1)c1ccccc1`, the Potency entry with P94_40, in the assay with PAD, with PC15, in the assay on PC26, with PC49 and in the assay with SC27B was “inactive” throughout. Further, the Potency entry in the assay on TAB109, with TAB113, with TAB165 and with W2 was “inactive” each time.
Regarding `S=C=S`, the Potency result in the assay with P94_40, in the assay on PAD, with PC15, in the assay with PC26, in the assay with PC49 and in the assay with SC27B was “inactive” in each case. Also, the Potency entry with TAB109, in the assay with TAB113, with TAB165 and with W2 was “inactive” throughout.
Take `C=CCN1CC[C@]23c4c5ccc(O)c4O[C@H]2[C@@H](O)C=C[C@H]3[C@H]1C5`: the Potency entry in the assay on P94_40, in the assay on PAD, in the assay with PC15, in the assay with PC26, with PC49 and in the assay with SC27B was “inactive” in each case. Further, the Potency entry in the assay with TAB109, with TAB113, with TAB165 and in the assay with W2 was “inactive” throughout.
Consider `O=C(O)C(Cl)(Cl)Cl`, for which the Potency entry in the assay with P94_40, in the assay on PAD, in the assay with PC15, in the assay with PC26, in the assay on PC49 and in the assay on SC27B was “inactive” each time. Besides, the Potency entry with TAB109, in the assay on TAB113, in the assay with TAB165 and in the assay on W2 was “inactive” each time.
As for `[O]=[Cd]`, the Potency result with P94_40, with PAD, with PC15, with PC26, with PC49 and with SC27B was “inactive” each time. In addition, the Potency entry with TAB109, in the assay with TAB113, with TAB165 and in the assay with W2 was “inactive” in each case.
Regarding `[N-]=[N+]=CC(=O)OCC(N)C(=O)O` (stereo not given), the Potency entry in the assay on P94_40, in the assay on PAD, in the assay on PC15, in the assay with PC26, with PC49 and with SC27B was “inactive” each time. The Potency result in the assay on TAB109, in the assay with TAB113, in the assay with TAB165 and with W2 was “inactive” in each case.
As for `Oc1cccc[c]1[Hg][Cl]`, the Potency with P94_40 was 5.01 µM (active); in the assay with PAD, 5.62 µM (active); in the assay on PC15, 10 µM (active); with PC26, 12 µM (active); with PC49 it was 14.1 µM (active); with SC27B it was 10 µM (active). Besides, the Potency with TAB109 was 3.98 µM (active); in the assay on TAB113, 10 µM (active); with TAB165, 7.94 µM (active); in the assay on W2 it was 4.78 µM (active).
As for `O=C(OCCN1CCCCC1)C(O)(c1ccccc1)c1ccccc1`, the Potency entry in the assay with P94_40, in the assay on PAD, in the assay on PC15, with PC26, in the assay on PC49 and in the assay on SC27B was “inactive” in each case. Also, the Potency result with TAB109, in the assay with TAB113, in the assay on TAB165 and with W2 was “inactive” each time.
Regarding `C[N+]1(C)C2CCC1CC(OC(=O)c1c[nH]c3ccccc13)C2` (stereo not given), the Potency result in the assay with P94_40, with PAD, in the assay with PC15, with PC26, in the assay on PC49 and with SC27B was “inactive” in each case. In addition, the Potency entry in the assay on TAB109, with TAB113, in the assay on TAB165 and with W2 was “inactive” each time.
With `S=C(S)N1CCNCC1`, the Potency result in the assay with P94_40, in the assay with PAD, in the assay with PC15, in the assay on PC26, in the assay with PC49 and in the assay on SC27B was “inactive” in each case. The Potency result with TAB109, in the assay on TAB113, in the assay on TAB165 and in the assay with W2 was “inactive” each time.
Regarding `CC(=O)OC1CN2CCC1CC2` (stereo not given), the Potency result in the assay on P94_40, in the assay with PAD, in the assay on PC15, in the assay with PC26, with PC49 and in the assay on SC27B was “inactive” in each case. The Potency entry in the assay on TAB109, with TAB113, with TAB165 and with W2 was “inactive” each time.
As to `CC(C)CCON=O`, the Potency result in the assay on P94_40, in the assay on PAD, with PC15, in the assay on PC26, in the assay with PC49 and in the assay with SC27B was “inactive” in each case. Further, the Potency entry with TAB109, in the assay on TAB113, in the assay with TAB165 and with W2 was “inactive” in each case.

The record behind these values is PubChem BioAssay (NCATS).
